In the library only some 1.4% were active in any assay of this set; here they are far more common.
N370S GC – qHTS Assay for Inhibitors and Activators of N370S glucocerebrosidase as a Potential Chaperone Treatment of Gaucher Disease. Potency, µM (series often up to 59.4 µM), usual class: inhibitors. N370S GC spleen homogenate, 4MU-glucoside fluorescence. 330,000 compounds, 0.092% hits
GLS inh – qHTS for Inhibitors of Glutaminase (GLS); GLS enzymatic activity, qHTS titration; Potency, µM (titrated, usually from 45.5 µM), usual class: inhibitors; 410,000 compounds, 0.21% hits; Glutaminase kidney isoform, mitochondrial (Homo sapiens), O94925; AID 624170, 2012
Target sequence (O94925 whole entry, looked up, canonical isoform): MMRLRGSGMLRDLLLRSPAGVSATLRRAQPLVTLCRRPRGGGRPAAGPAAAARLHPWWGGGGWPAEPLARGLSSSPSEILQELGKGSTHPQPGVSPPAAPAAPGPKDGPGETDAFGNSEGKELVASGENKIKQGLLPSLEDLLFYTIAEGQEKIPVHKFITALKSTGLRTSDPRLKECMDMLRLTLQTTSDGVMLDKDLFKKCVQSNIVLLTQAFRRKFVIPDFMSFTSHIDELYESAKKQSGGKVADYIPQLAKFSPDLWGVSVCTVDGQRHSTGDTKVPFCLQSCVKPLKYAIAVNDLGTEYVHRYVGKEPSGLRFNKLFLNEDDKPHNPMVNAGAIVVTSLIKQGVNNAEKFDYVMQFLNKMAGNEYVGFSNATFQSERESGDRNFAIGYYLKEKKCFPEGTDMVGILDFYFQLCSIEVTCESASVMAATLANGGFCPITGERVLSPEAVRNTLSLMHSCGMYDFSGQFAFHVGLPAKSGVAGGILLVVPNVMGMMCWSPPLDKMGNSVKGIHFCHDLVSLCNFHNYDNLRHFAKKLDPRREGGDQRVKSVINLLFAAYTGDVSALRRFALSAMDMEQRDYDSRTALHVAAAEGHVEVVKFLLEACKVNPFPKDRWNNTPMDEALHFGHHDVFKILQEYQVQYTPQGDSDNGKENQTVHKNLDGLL
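hKGA; 45 mM KH2PO4 pH 8.2 + 0.02% Tween-20; cpd via pin tool; 1 mM Gln soln; GluOx/HRP/Amplex Red; RT 30 min; fluor. t0 & final.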
TSHR antagonist – Antagonists of the Thyroid Stimulating Hormone Receptor: HTS campaign; activity change, negative = inhibition, % at 11.5 µM; 330,000 compounds, 0.2% hits; Thyrotropin receptor (Homo sapiens), P16473; TSHR-expressing cells, TSH-stimulated cAMP HTRF, 2 h; active compounds read low;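 active means activity change below a set negative limit, meaning inhibition stronger than a set level, cut at about -70% in these data; inconclusive means activity change between two set negative limits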
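TSHR-expressing cells were treated with compounds, then stimulated with TSH at EC80 (4nM final) for 2 hours at 37 deg C. Cellular cAMP was measured by HTRF competition between lysate cAMP and cAMP-d2 for a cryptate-labelled anti-cAMP antibody.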
p53 reactivation – qHTS assay for re-activators of p53 using a Luc reporter; H1299 p53-A138V BP100-luciferase reporter, luminescence, 24 h; AID 504706, 2011; 320,000 compounds, 0.063% hits; Potency, µM (highest dose often 92.2 µM), actives largely listed as activators; further: nearly all actives have a fitted effect of over 45% in size
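H1299 (p53-null), stable ts p53-A138V + BP100-Luc; 1000 cells/well, Opti-MEM/10% FBS; cpd 4 pt, 1:5; 24 h, 37 deg C, 5% CO2; detection reagent 10 min RT; luminescence.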
TCR act – Activators of T cell receptors: qHTS campaign | primary human leukocytes, anti-CD3, IL-2 HTRF, 48 h | Potency, µM (titrated, usually from 9.22 µM), most hits filed as activators | 330,000 tested, under 10 active | AID 504894, 2011
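Primary human leukocytes were stimulated with a-CD3 beads plus compounds for 48 hr without co-stimulation; secreted IL-2 was quantified by HTRF using a-IL-2-K (europium cryptate) and a-IL-2-d2, excited at 320nm with acceptor emission read at 665nm.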
BRCA1 expr up – qHTS Assay to Identify Small Molecule Activators of BRCA1 Expression; 380,000 compounds, 1.1% hits; Potency, µM (highest dose often 46.1 µM), hits mostly activators; MCF7-BRCA1-FFLuc reporter, luminescence, 48 h; response scale: scaled: vehicle 0%, 10 µM genistein 100%; further: nearly all actives have a fitted effect of over 80% in size
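Compounds are tested at multiple concentrations on MCF7 BRCA1-luciferase reporter cells seeded at 2000 per well; after 48 h, a single luminescence end-point is taken and curves fitted to the normalized data.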
A number is an active result; n = inactive; u = inconclusive; x = no result given; ! = not active in a repeat; [ ] = remark or other dose. Unless noted, the call rests on the fitted dose curve; in most records, active means well fitted curve in the direction sought with a large enough effect; inconclusive means small, poorly fitted or top-dose-only effect, or another doubt; inactive means no such curve, though single readings can be large; an effect the other way counts as inactive or inconclusive.

SMILES	N370S GC	GLS inh	TSHR antagonist	p53 reactivation	TCR act	BRCA1 expr up
c1ccc(COc2ccc(OCCCCN3CCCC3)cc2)cc1	n	n	n	11.2µM	n	n
CCOC(=O)c1ccc(/[N+]([O-])=C/c2ccccc2)cc1	x	u	n	n	n	u
CCN(CC)C(=O)CC(c1ccc(OC)cc1)c1c(OC)cc(OC)c2c(-c3ccccc3)cc(=O)oc12 (stereo not drawn)	n	x	x	x	x	x
Cc1cc(C(=O)Nc2ccc(S(=O)(=O)Nc3onc(C)c3C)cc2)c(C)o1	n	n	n	n	x	n
Cc1nc2ccccc2c(=O)n1/N=C/c1ccccc1Cl	n	n	n	u	n	10µM
COc1cc(SC)ccc1C(=O)OCC(=O)NCCNC(=O)COC(=O)c1ccc(SC)cc1OC	n	n	n	n	n	n
CN(C)C(=O)COc1ccc2cc(-c3ccccc3)c(=O)oc2c1	u	n	n	u	n	11.2µM
COc1cccc(-c2nc(CS(=O)(=O)CC(=O)N3CCN(c4ccccn4)CC3)c(C)o2)c1	n	n	n	n	n	n
COc1ccc(NC(=S)N(CCCN2CCOCC2)Cc2cn(C)c3ccccc23)cc1	n	n	n	n	n	n
CCNC(=O)COc1ccc(Br)cc1Cl	n	n	n	u	n	n
N[C@@H](C(=O)N[C@@H]1C(=O)N2C(C(=O)O)=C(Cl)CS[C@H]12)c1ccccc1	n	11µM!	n	n	n	n
CCOc1ccc(NC(=S)N(CCc2c(C)[nH]c3ccc(C)cc23)Cc2ccncc2)cc1	14.1µM	n	n	n	n	n
CCOC(=O)C(C)N1C(=O)S/C(=C\c2ccc(-c3ccccc3C(=O)O)o2)C1=O (stereo not drawn)	n	12.6µM	n	n	n	n
O=C(CNC(=O)c1ccccc1)OCC(=O)c1ccc2ccccc2c1	x	x	x	x	x	n
Cc1ccc(-n2cc3c(c2-c2ccccc2Br)c(=O)n(C)c(=O)n3C)cc1N	x	n	x	x	x	x
COc1ccc(C2/C=C\CN([S+](=O)([O-])c3ccc4ccccc4c3)C(C)C(=O)N2Cc2ccc(F)cc2)cc1 (stereo not drawn)	n	x	x	x	x	x
Cc1ccccc1NC(=O)CSc1nc2ccccc2o1	n	n	n	n	n	13µM
CCCCOC(=O)Nc1ccc(C(C)C)cc1	n	n	n	u	n	11.2µM
CCOC(=O)c1sc(Nc2ccccc2Cl)nc1C	n	n	n	n	n	8.9µM
COc1ccc(C(=O)Cc2cc(OC)c(OC)cc2[N+](=O)[O-])c(OC)c1	n	11µM	n	n	x	n
O=C1/C(=C\c2ccc3ccccc3c2)CCCc2ccccc21	n	n	n	u	n	n
COC(=O)c1sc2nc3c(cc2c1N)COC(C)(C)C3	n	n	n	u	n	4.47µM
Cc1ccc(NC(=O)c2ccc(OC(=O)COc3ccc(Cl)cc3C)cc2)cc1	n	n	n	u	n	u
c1csc(CNc2nc(-c3cccs3)nc3ccccc23)c1	18µM	n	n	n	n	n
CN1C(=O)c2cccc3c(S(=O)(=O)NCCc4ccccc4)ccc1c23	n	n	n	n	n	n
SMILES	N370S GC	GLS inh	TSHR antagonist	p53 reactivation	TCR act	BRCA1 expr up
CC(=O)O[C@H](C)OC(=O)[C@@H](C)c1ccc(-c2ccccc2)c(F)c1	x	n	x	x	x	x
COc1cccc(CNC(=O)COC(=O)c2ccc(S(C)(=O)=O)c([N+](=O)[O-])c2)c1	x	x	x	x	x	n
C/C(=N\OC(=O)c1ccc(Br)cc1)c1ccccn1	n	n	n	n	n	n
COc1ccc2cc(C(N)=O)c(=Nc3ccc(C)cc3)oc2c1	n	n	n	n	n	u
COc1ccc(Cl)cc1C(=O)Nc1ccc(NC(C)=O)cc1	n	n	n	n	n	n
CN1CCN(C(=O)c2cc(COc3ccccc3)on2)[C@@H](c2ccccc2)C1	n	n	n	u	n	5µM
CSc1ccc(/C=C/c2ccnc3ccccc23)cc1	x	x	x	x	x	4.47µM
Nc1ccccc1/C=C/c1ccnc2ccccc12	x	x	x	x	x	n
O=C1c2cccc3cccc(c23)C(=O)N1CCCc1n[nH]c(=S)n1-c1ccccc1	n	3.98µM	n	n	n	n
CC(=O)N(C)c1ccc(NC(=O)c2ccco2)cc1	n	n	n	n	n	6.3µM
O=C(NCc1ccncc1)c1ccc2nc(Cc3ccccc3F)oc2c1	n	n	n	n	n	n
O=C(c1ccc2nc(Cc3ccccc3F)oc2c1)N1CCCC1	n	n	n	u	n	5.6µM
Cc1ccc(C(=O)N/N=C\C=C\c2ccccc2[N+](=O)[O-])cn1	n	n	n	n	n	n
Clc1cccc2sc(N3CCOCC3)nc12	x	n	x	x	n	15.8µM
CCOC(=O)CN1C(=O)S/C(=C/c2ccc3c(c2)n(C)c(=O)n3C)C1=O	n	n	n	u	n	5µM
C=CCN1c2ccccc2[C@]23C[C@@H](C(=O)OC)N(C(=O)COCc4ccccc4)C2=NC(C(=O)OC)=C(C(=O)OC)[C@H]13	n[12.8 µM]	x	x	x	x	x
COC(=O)c1nc2n(n1)C(c1cccc(Cl)c1)C1=C(CC(C)(C)CC1=O)N2 (stereo not drawn)	n	n	n	n	n	n
NC(=O)C1CC(=O)N(c2ccc(OCc3ccc(Cl)c(Cl)c3)cc2)C1 (stereo not drawn)	x	n	x	x	x	10µM
O=c1c(Br)c(N2CCOCC2)cnn1-c1ccccc1	n	n	n	n	n	12.6µM
Clc1ccc(CSc2ccc(-c3ccco3)nn2)cc1	n	n	n	n	n	12.6µM
COc1ccccc1OCc1cc(C(=O)N2CC3C[C@@H]4CC2C[C@H](C3)C4)no1	n	n	n	u	n	7.9µM
Cc1ccc(-c2nnc(-c3ccc4ccccc4c3)o2)cc1	x	n	x	x	n	4.5µM

Compound activity from PubChem BioAssay.
